Data as given in ChEMBL document CHEMBL1157539, “Thousands of chemical starting points for antimalarial lead identification” (Nature, 2010).

Tests used:
Format in all cases: functional
[1] = test system: Plasmodium falciparum; experiment: GSK_TCMDC: Inhibition of Plasmodium falciparum 3D7 in whole red blood cells, using parasite LDH activity as an index of growth. Test compounds present at 2uM
[2] = test system: Plasmodium falciparum; experiment: GSK_TCMDC: Inhibition of Plasmodium falciparum Dd2 in whole red blood cells, using parasite LDH activity as an index of growth. Test compounds present at 2uM
[3] = test system: HepG2; experiment: GSK_TCMDC: Percent inhibition of human HepG2 cell line. Test compounds present at 10uM.

Row | SMILES | Inhibition [1] | Inhibition [2] | Inhibition [3]
1 | Fc1ccc2[nH]c(-c3ccc(-c4ccc(CNCc5cnn(-c6ccccc6)n5)cc4)cc3)nc2c1.O=C(O)C(F)(F)F | 98% | 47% | 41%
2 | O=C(Cn1c(CCc2cccc(F)c2F)cc(=O)c2ccccc21)N(CCN1CCCC1)Cc1ccc(-c2ccc(C(F)(F)F)cc2)cc1.O=C(O)C(O)C(O)C(=O)O | 99% | 57% | 89%
3 | CC1(C)C(N(O)C(=O)Nc2ccc(Cl)c(Cl)c2)N(c2ccc(Cl)c(Cl)c2)C(=O)N1CCc1ccccc1 (stereo not given) | 91% | 93% | 10%
4 | O=C(Nc1ccc(OC2CCN(Cc3ccccc3)CC2)c(Cl)c1)c1cccs1.O=C(O)C(F)(F)F | 96% | 95% | 2%
5 | C=CCn1c(Sc2ccc(C#N)c([N+](=O)[O-])c2)nnc1-c1cc(OC)cc(OC)c1 | 96% | 84% | 12%
6 | CCCc1ccccc1Nc1nc(C)cc(N(CC)CCCN2CCCCC2)n1.O=C(O)C(F)(F)F | 98% | 49% | 27%
7 | O=C(/C=C/c1ccc(Cl)c(Cl)c1)NC1CCN(Cc2ccc(O)cc2)C1.O=C(O)C(F)(F)F (stereo not given) | 97% | 4% | 15%
8 | CN(C)c1ccc(-c2ccc(C(=O)NC3CCN(Cc4ccccc4F)CC3)s2)cc1.O=C(O)C(F)(F)F | 88% | 19% | 30%
9 | Cc1cc(=NN=Cc2ccccc2F)c2cc(C(F)(F)F)ccc2[nH]1 | 100% | 67% | 5%
10 | Cc1cc(=NN=Cc2ccccc2Cl)c2ccccc2[nH]1 | 100% | 30% | 0%
